This excerpt belongs to a sample that is enriched for hits.
IkB sig inh: inhibitors of IkB signaling in ABC-DLBCL cells; ABC-DLBCL IkBa-CBG/CBR dual luciferase ratio, 4 h; response scale: scaled: untreated 0%, proteasome inhibitor 100%; Potency, µM (highest dose often 57.1 µM), inactives show at the top dose IkBa stabilization activation; hit rate 0.04% among 110,000; active = well fitted curve in the direction sought with a large enough effect in the signal ratio, not every such curve was filed as active; inconclusive = small, poorly fitted or top-dose-only effect, or a change in a side signal; the % refers to the signal ratio;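 also: potency is read from the fitted curve at half-maximal effect; the direction sought is a rising ratio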
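Curves were fitted separately to fusion (green), unfused (red) and ratio luminescence, then classed by r2, magnitude and activity. Cells: OCI-Ly3, 4 h compound plus doxycycline at 37C; 10 uM MG-132 defined full response.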
HBB splice mod: modulators of hemoglobin beta chain splicing; AID 925; Potency, µM (highest dose often 46.1 µM), inactives show at the highest dose activation, actives largely listed as activators; hit rate 0.06% among 65,000; HBB splicing reporter cell assay, activation; EGFP reporter with mutant IVS2-654 intron; response scale: normalised to 500 nM splice-correcting PNA; also: potency is read from the fitted curve at half-maximal effect; 0% is about no effect
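Compounds were applied for 2 days to HeLa EGFP-654 cells, 500/well in Optimem with 2% FCS. The reporter's EGFP is disrupted by mis-splicing of beta-globin intron IVS2-654. Readout: summed well GFP fluorescence from 488 nm laser scanning; reference was 500 nM antisense […] 654 PNA.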
CRE Fsk mod: alters forskolin-stimulated CRE reporter signaling in CHO cells | CHO CRE-bla reporter (cAMP response element driving beta-lactamase), forskolin EC10, beta-lactamase ratio | Potency, µM (top dose mostly 38.2 µM), for the others: at the highest dose activity change, negative = inhibition, usual class: activators | hit rate 2.5% among 71,000 | AID 662; active = well fitted activation curve with a large enough effect in the signal ratio, with a control signal flat, not every such curve was filed as active; inconclusive = small, poorly fitted or top-dose-only effect, or effect the other way, or a change in a side signal; the % refers to the signal ratio; also: potency is read from the fitted curve at half-maximal effect; % of control where 0% means no effect
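CRE-bla CHO reporter cells treated with compound titration plus EC10 NKH 477 (water-soluble forskolin), incubated 3 h at 37 °C; CCF4 loading 2 h at room temperature, 460/530 nm emission ratio read, AC50 values derived for positive or negative modulators.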
GFP derepression: epigenetic modulators derepressing GFP locus in mouse cells; mouse C127i GFP locus derepression, cytometry, 30 h; Potency, µM (top dose mostly 46.1 µM), inactives show at the highest dose GFP derepression (activation); hit rate 0.09% among 68,000; AID 597; also: % of control where 0% means no effect
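Murine C127i mammary cells carrying a silenced, stably integrated CMV-driven GFP reporter were treated with compound for 30 hours at 37 C. After PBS washes, GFP-positive cells were counted by laser-scanning microplate cytometry.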
ERK AVP inh: blocks ERK signaling stimulated by vasopressin | HEK293-V1b, vasopressin-stimulated pERK AlphaScreen | Potency, µM (series often up to 57.5 µM), without a hit: at the top dose activity, negative = inhibition, most hits filed as inhibitors | hit rate 0.99% among 72,000 | AID 995; also: potency is read from the fitted curve at half-maximal effect; % is scaled to controls: 0 for no effect and ±100 for the full control effect; nearly all actives have a fitted effect of over 55% in size
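HEK293 cells stably expressing V1b receptor, preincubated 30 min at 37 °C with compound, then stimulated 5 min with 25 nM vasopressin. Phospho-ERK by AlphaScreen SureFire after 5 h RT; normalized to DMSO and vasopressin; AC50 by Hill fit.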
Active calls of the source: *; u = inconclusive; x = no result shown; [ ] = remark or other dose. Unless noted, calls follow the shape of the dose curve; as a rule, active = well fitted curve in the direction sought with a large enough effect; inconclusive = small, poorly fitted or top-dose-only effect, or another doubt; inactive = no such curve, though single readings can be large; an effect the other way counts as inactive or inconclusive.

SMILES	IkB sig inh	HBB splice mod	CRE Fsk mod	GFP derepression	ERK AVP inh
Cc1nc2ccccc2c2oc(C(=O)NCCN3CCN(C)CC3)cc12	6%	-1%	u	3%	-26%
CCOC(=O)c1ccc(NC(=O)Nc2ccc3c(c2)OCCO3)cc1	u	-2%	-5%	0%	25µM*
COc1ccc2[nH]cc(CCNc3ccnc(-c4ccc(C(=O)N(C)C)cc4)n3)c2c1	1%[11.4 µM]	0%	2.5µM*	6%[9.22 µM]	-21%
Cn1c(C(=O)N2CCCc3ccccc32)cc2c(=O)n3ccccc3nc21	1%	1%	1.6µM*	4%	16%
Cc1nc(N2CCN(Cc3ccc4c(c3)OCO4)CC2)c2oc3ccccc3c2n1	u	5%	10µM*	-3%	u
CC(C)c1nc2oc3c(NCC4CCCO4)ncnc3c2c2c1COC(C)(C)C2 (configuration not stated)	-1%	7%[1.84 µM]	1µM*	0%	u
Cc1cc(C)cc(N(CCC#N)C(=O)CSc2nc3nc(C)cc(C)n3n2)c1	1%	1%	6.3µM*	1%	-14%
c1cncc(CNc2nc(-c3ccc4c(c3)OCO4)nc3ccccc23)c1	0%[11.4 µM]	1%	13µM*	2%[9.22 µM]	-21%
Cc1nc(NCc2ccccc2)c2nc(-c3ccccc3)n(CCCN3CCOCC3)c2n1	x	-1%	u	x	u
COc1cc(-c2nnc(SCC(=O)c3cc(C)n(CC4CCCO4)c3C)o2)cc(OC)c1OC (configuration not stated)	u	-3%	4µM*	2%	-9%
CC[C@]1(O)C[C@H]2CN(CCc3c([nH]c4ccccc34)[C@](C(=O)OC)(c3cc4c(cc3OC)N(C=O)[C@H]3[C@@](O)(C(=O)OC)[C@H](OC(C)=O)[C@@]5(CC)C=CCN6CC[C@]43[C@H]65)C2)C1	u	0%	1.3µM*	2%	16%
COc1cc(OC)c(OC)cc1CNc1cc(C)ccc1OC	u	0%[9.22 µM]	20%	2%	25µM*
Cc1ccccc1N1CC(c2nc3ccccc3n2Cc2ccc(Br)cc2)CC1=O (configuration not stated)	1%	x	x	x	x
CCN(C(=O)CSc1nc2nc(C)cc(C)n2n1)c1cccc(C)c1	-1%	0%	u	-3%	-4%
CC1(N)CCC(C(C)(C)N)CC1 (configuration not stated)	5%	0%	-12%	x	-2%
CS(=O)(=O)Nc1cccc(-c2nc(NCc3cccnc3)c3ccccc3n2)c1	-7%[11.4 µM]	2%	4µM*	11%[9.22 µM]	-27%
COCCOC(=O)c1[nH]c2c(c1C)C(=O)CC(c1cc(OC)ccc1OC)C2 (configuration not stated)	-1%	-1%	u	x	x
O=c1[nH]c2cc3c(cc2cc1C(c1nnnn1C1CCCC1)N1CCSCC1)OCCO3 (configuration not stated)	-1%	x	u	3%	0%
COc1cccc(-c2cncnc2NCc2cccs2)c1	2%[11.4 µM]	0%	-4%	-3%[9.22 µM]	10µM*
COc1cc(C2CC(=O)c3c([nH]c(C(=O)OCCOC(C)C)c3C)C2)cc(OC)c1OC (configuration not stated)	u	-1%	-15%	-3%	4µM*
N#CC1=C(N)Oc2n[nH]c(-c3ccccc3)c2C1c1cccnc1 (configuration not stated)	6%	-3%	9%	-1%	24%
COc1ccc(Nc2cc(C)nc(N3CCOCC3)n2)cc1	0%	3%[0.369 µM]	4µM*	0%	u
c1ccc2c(c1)[nH]c1nc(SCCN3CCOCC3)nnc12	2%	-1%	u	0%	u
Cn1c(C(=O)N2CCc3ccccc32)cc2c(=O)n3ccccc3nc21	1%	-1%	u	-1%	12%
O=C(CSc1nc(Nc2ccccc2)nc(N2CCOCC2)n1)Nc1ccc2c(c1)OCCO2	u	0%	6.3µM*	0%	-26%
SMILES	IkB sig inh	HBB splice mod	CRE Fsk mod	GFP derepression	ERK AVP inh
CCOC(=O)CNC(=O)CSc1ncnc2c1cnn2-c1ccccc1	3%	0%[57.5 µM]	-3%	1%	-11%
CC(C)[C@@H](CC(=O)N[C@@H]1CCNC[C@H]1C(=O)N[C@H](CC(=O)N[C@@H](CCC(=O)O)CC(=O)O)Cc1c[nH]c2ccccc12)NC(=O)C[C@H](Cc1ccccc1)NC(=O)[C@@H]1CNCC[C@H]1N	-4%	1%	-12%	x	x
N#Cc1cccc(-c2nc(N3CCNCC3)c3ccccc3n2)c1	-3%[11.4 µM]	0%	u	-5%[9.22 µM]	-10%
CCOC(=O)c1ccc(NC(=O)c2nn(CC)cc2Br)cc1	2%	-1%	4%	-2%	-21%
Cc1ccc(NC(=O)Cn2cnc3sc(C)c(S(=O)(=O)N4CCN(c5ncccn5)CC4)c3c2=O)cc1F	1%	x	x	x	x
Cc1cccc(NC(=O)CSc2nccn2Cc2ccc(F)cc2)c1C	5%	x	x	x	x
Cc1nc(N2CCOCC2)c2nc(-c3ccccc3)n(CCN3CCCCC3)c2n1	x	-1%	3%	x	-6%
Cc1ccc(CN2C(=O)c3ccccc3Sc3ccc(C(=O)NC4CCCCC4)cc32)cc1	3%	x	x	x	x

From PubChem BioAssay
